Assay results published in PubChem BioAssay (NCI).
About 83,000 compounds went through this panel and 20% of them were active in at least one assay; those are over-represented in the sample as a whole.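 48-hour exposure, single concentration, 96-well plates; percent growth endpoint where 0 means no net growth. Active: below 10.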 Values without a mark were called inactive. The source made the active and inactive calls.

How the values were obtained:
Assay in all cases: NCI-60 one-dose screen, 48 h (100 = growth as untreated, 0 = no growth, -100 = all killed)
Conditions in all cases: 10 µM unless noted
NCI-H23 lung = tested on: NCI-H23 lung
NCI-H322M lung = tested on: NCI-H322M lung
HOP-62 NSCLC = tested on: HOP-62 NSCLC
NCI-H460 lung = tested on: NCI-H460 lung
HOP-92 NSCLC = tested on: HOP-92 NSCLC
NCI-H522 lung = tested on: NCI-H522 lung
786-0 renal = tested on: 786-0 renal
COLO 205 colon = tested on: COLO 205 colon
DU-145 prostate = tested on: DU-145 prostate
K-562 leukemia = tested on: K-562 leukemia
MALME-3M melanoma = tested on: MALME-3M melanoma
MDA-MB-231 breast = tested on: MDA-MB-231 breast
RXF 393 renal = tested on: RXF 393 renal
SF-268 CNS = tested on: SF-268 CNS
SF-295 CNS = tested on: SF-295 CNS
SF-539 CNS = tested on: SF-539 CNS
UACC-257 melanoma = tested on: UACC-257 melanoma
M14 melanoma = tested on: M14 melanoma
HCT-15 colon = tested on: HCT-15 colon
A549/ATCC NSCLC = tested on: A549/ATCC NSCLC

SMILES: COc1ccc2oc(=O)cc(Cn3cc(Cn4cnc5c4c(=O)n(C)c(=O)n5C)nn3)c2c1
- growth (NCI-H23 lung): 101%
- growth (NCI-H322M lung): 101%
- growth (HOP-62 NSCLC): 101%
- growth (NCI-H460 lung): 105%
- growth (HOP-92 NSCLC): 104%
- growth (NCI-H522 lung): 98.6%
- growth (786-0 renal): 98%
- growth (COLO 205 colon): 110%
- growth (DU-145 prostate): 105%
- growth (K-562 leukemia): 103%
- growth (MALME-3M melanoma): 91.5%
- growth (MDA-MB-231 breast): 98%
- growth (RXF 393 renal): 120%
- growth (SF-268 CNS): 100%
- growth (SF-295 CNS): 102%
- growth (SF-539 CNS): 94%
- growth (UACC-257 melanoma): 98%
- growth (M14 melanoma): 100%
- growth (HCT-15 colon): 105%

SMILES: CCN(CC)CCCNc1ccnc2cc3ccccc3cc12
- growth (NCI-H23 lung): 83.3%
- growth (NCI-H322M lung): 76%
- growth (HOP-62 NSCLC): -9.44% (active)
- growth (NCI-H460 lung): 45.5%
- growth (HOP-92 NSCLC): 55.6%
- growth (A549/ATCC NSCLC): 46.6%
- growth (786-0 renal): 66.8%
- growth (COLO 205 colon): 74.8%
- growth (DU-145 prostate): 73.8%
- growth (K-562 leukemia): 66.3%
- growth (MALME-3M melanoma): 40.6%
- growth (MDA-MB-231 breast): 56.4%
- growth (RXF 393 renal): 35.7%
- growth (SF-268 CNS): 60.2%
- growth (SF-295 CNS): -34% (active)
- growth (SF-539 CNS): 30.8%
- growth (UACC-257 melanoma): 75.5%
- growth (M14 melanoma): 81.9%
- growth (HCT-15 colon): 43.2%

SMILES: CN1CCN(c2nc(Nc3ccc(O)cc3)nc3ccccc23)CC1
- growth (NCI-H23 lung): 74.8%
- growth (NCI-H322M lung): 68%
- growth (HOP-62 NSCLC): 74.5%
- growth (NCI-H460 lung): 13.9%
- growth (HOP-92 NSCLC): 89.6%
- growth (A549/ATCC NSCLC): 42.5%
- growth (786-0 renal): 64.2%
- growth (COLO 205 colon): 44.1%
- growth (DU-145 prostate): 63%
- growth (K-562 leukemia): 42%
- growth (MALME-3M melanoma): 61.8%
- growth (MDA-MB-231 breast): 66.2%
- growth (RXF 393 renal): 77.3%
- growth (SF-268 CNS): 52.5%
- growth (SF-539 CNS): 47.2%
- growth (UACC-257 melanoma): 59.2%
- growth (M14 melanoma): 50.3%
- growth (HCT-15 colon): 32.5%

SMILES: Cc1ccc2c(n1)C(=O)C(Oc1ccc(Br)cc1)=CC2=O
- growth (NCI-H23 lung): 94.5%
- growth (NCI-H322M lung): 99.6%
- growth (HOP-62 NSCLC): 116%
- growth (NCI-H460 lung): 99.1%
- growth (HOP-92 NSCLC): 108%
- growth (NCI-H522 lung): -27% (active)
- growth (786-0 renal): 104%
- growth (DU-145 prostate): 110%
- growth (K-562 leukemia): 77%
- growth (MALME-3M melanoma): 115%
- growth (MDA-MB-231 breast): 91.1%
- growth (RXF 393 renal): 104%
- growth (SF-268 CNS): 88.4%
- growth (SF-295 CNS): 103%
- growth (SF-539 CNS): 104%
- growth (UACC-257 melanoma): 106%
- growth (M14 melanoma): 94.9%
- growth (HCT-15 colon): 84.7%

SMILES: COCCN(C(=O)Cc1cccs1)C(C(=O)NCc1ccc(OC)cc1)c1ccc(C(C)C)cc1 (stereo unspecified)
- growth (NCI-H23 lung): 86.4%
- growth (NCI-H322M lung): 92.2%
- growth (HOP-62 NSCLC): 97.8%
- growth (NCI-H460 lung): 78.2%
- growth (HOP-92 NSCLC): -3.71% (active)
- growth (A549/ATCC NSCLC): 87.2%
- growth (786-0 renal): 95%
- growth (COLO 205 colon): 104%
- growth (DU-145 prostate): 63.5%
- growth (K-562 leukemia): 77%
- growth (MALME-3M melanoma): 72.2%
- growth (MDA-MB-231 breast): 71.4%
- growth (RXF 393 renal): 88.5%
- growth (SF-268 CNS): 57.8%
- growth (SF-295 CNS): 84.3%
- growth (SF-539 CNS): 93.3%
- growth (UACC-257 melanoma): 122%
- growth (M14 melanoma): 106%
- growth (HCT-15 colon): 95.7%

SMILES: Cn1nc(C(C)(C)C)cc1NC(=O)Cc1ccc(/C=C2\C(=O)Nc3ccccc32)cc1
- growth (NCI-H23 lung): 41.1%
- growth (NCI-H322M lung): 84.8%
- growth (HOP-62 NSCLC): 74.3%
- growth (NCI-H460 lung): 67.8%
- growth (HOP-92 NSCLC): 59.5%
- growth (A549/ATCC NSCLC): 57.6%
- growth (786-0 renal): 72.1%
- growth (COLO 205 colon): 80.2%
- growth (DU-145 prostate): 56.6%
- growth (K-562 leukemia): 22.3%
- growth (MALME-3M melanoma): 58%
- growth (MDA-MB-231 breast): 66.4%
- growth (RXF 393 renal): 70.9%
- growth (SF-268 CNS): 63.1%
- growth (SF-295 CNS): 51.7%
- growth (SF-539 CNS): 54.9%
- growth (UACC-257 melanoma): 41.4%
- growth (M14 melanoma): 56.5%
- growth (HCT-15 colon): 48.4%

SMILES: COc1cc([C@@H]2NC(=O)NC(C)=C2C(=O)Nc2nc(-c3ccc(Cl)cc3)cs2)ccc1O
- growth (NCI-H23 lung): 96.3%
- growth (NCI-H322M lung): 95.4%
- growth (HOP-62 NSCLC): 86.1%
- growth (NCI-H460 lung): 102%
- growth (HOP-92 NSCLC): 103%
- growth (NCI-H522 lung): 84%
- growth (786-0 renal): 98.4%
- growth (COLO 205 colon): 116%
- growth (DU-145 prostate): 102%
- growth (K-562 leukemia): 99.9%
- growth (MALME-3M melanoma): 95.4%
- growth (MDA-MB-231 breast): 92.6%
- growth (SF-268 CNS): 94%
- growth (SF-295 CNS): 98.2%
- growth (SF-539 CNS): 95.7%
- growth (UACC-257 melanoma): 104%
- growth (M14 melanoma): 94.2%

SMILES: O=C1C(=O)c2c(ccc3ccccc23)-c2ccccc21
- growth (NCI-H23 lung): -48.4% (active)
- growth (NCI-H322M lung): 50.5%
- growth (HOP-62 NSCLC): 9.44% (active)
- growth (NCI-H460 lung): 3.58% (active)
- growth (HOP-92 NSCLC): -20.6% (active)
- growth (NCI-H522 lung): -77.4% (active)
- growth (786-0 renal): -6.68% (active)
- growth (COLO 205 colon): 52%
- growth (K-562 leukemia): 8.29% (active)
- growth (MALME-3M melanoma): -83.8% (active)
- growth (MDA-MB-231 breast): -7.61% (active)
- growth (RXF 393 renal): 22%
- growth (SF-268 CNS): 1.97% (active)
- growth (SF-295 CNS): 109%
- growth (SF-539 CNS): -53.5% (active)
- growth (UACC-257 melanoma): -37.4% (active)
- growth (M14 melanoma): -44.6% (active)
- growth (HCT-15 colon): -27.6% (active)

SMILES: O=C(/C=C/c1ccc(Cl)cc1)c1ccc(Nc2nc(NCCO)nc(N3CCOCC3)n2)cc1
- growth (NCI-H23 lung): 94.8%
- growth (NCI-H322M lung): 90.8%
- growth (HOP-62 NSCLC): 89.6%
- growth (NCI-H460 lung): 98.1%
- growth (HOP-92 NSCLC): 98.6%
- growth (A549/ATCC NSCLC): 68%
- growth (786-0 renal): 90.6%
- growth (DU-145 prostate): 92.9%
- growth (K-562 leukemia): 44.5%
- growth (MALME-3M melanoma): 99.5%
- growth (MDA-MB-231 breast): 84.3%
- growth (RXF 393 renal): 71.3%
- growth (SF-268 CNS): 82%
- growth (SF-295 CNS): 94.5%
- growth (SF-539 CNS): 90.4%
- growth (UACC-257 melanoma): 101%
- growth (M14 melanoma): 105%

SMILES: N#C/C(=C\c1c(-c2ccccc2)[nH]c2ccccc12)S(=O)(=O)c1ccccc1
- growth (NCI-H23 lung): 40.7%
- growth (NCI-H322M lung): 60%
- growth (HOP-62 NSCLC): 39.2%
- growth (NCI-H460 lung): 16.1%
- growth (HOP-92 NSCLC): 53%
- growth (A549/ATCC NSCLC): 45.5%
- growth (786-0 renal): 51.3%
- growth (COLO 205 colon): 12.8%
- growth (DU-145 prostate): 21.2%
- growth (K-562 leukemia): 17.5%
- growth (MALME-3M melanoma): 76.5%
- growth (MDA-MB-231 breast): 47.2%
- growth (SF-268 CNS): 53%
- growth (SF-295 CNS): 25.7%
- growth (SF-539 CNS): -20.1% (active)
- growth (UACC-257 melanoma): 73.8%
- growth (M14 melanoma): 42.8%
- growth (HCT-15 colon): 44.1%

SMILES: COc1cccc(C(=O)NC(c2ccc(C)cc2)c2cc(Cl)c3cccnc3c2O)c1 (stereo unspecified)
- growth (NCI-H23 lung): 28.7%
- growth (NCI-H322M lung): 9.1% (active)
- growth (HOP-62 NSCLC): 9.9% (active)
- growth (NCI-H460 lung): 0.0612% (active)
- growth (HOP-92 NSCLC): 31.8%
- growth (A549/ATCC NSCLC): 6.84% (active)
- growth (786-0 renal): 6.38% (active)
- growth (COLO 205 colon): 14.4%
- growth (DU-145 prostate): 15.3%
- growth (K-562 leukemia): 7.41% (active)
- growth (MALME-3M melanoma): -1.84% (active)
- growth (MDA-MB-231 breast): 31.2%
- growth (RXF 393 renal): 9.4% (active)
- growth (SF-268 CNS): 6.71% (active)
- growth (SF-295 CNS): -0.279% (active)
- growth (SF-539 CNS): 1.97% (active)
- growth (UACC-257 melanoma): -7.2% (active)
- growth (M14 melanoma): -13.9% (active)
- growth (HCT-15 colon): 28.1%
